Data taken from paper PMC4336329 (PLoS ONE, 2015).
The campaign covered roughly 310,000 compounds. About 14,000 (4.5%) showed an effect of 50% or more. The effect is printed as a negative number. The entries come from a sample that favours strong results as a whole.

Target: human ether-à-go-go-related gene (hERG) potassium channel (human, UniProt Q12809)
Assay: primary screen, population patch clamp on CHO cells stably expressing hERG; higher = less effect of the substance
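Note: peak tail current of the secondary pulse compared with the same well before compound.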

human ether-à-go-go-related gene (hERG) potassium channel, sequence (Q12809 whole entry, looked up): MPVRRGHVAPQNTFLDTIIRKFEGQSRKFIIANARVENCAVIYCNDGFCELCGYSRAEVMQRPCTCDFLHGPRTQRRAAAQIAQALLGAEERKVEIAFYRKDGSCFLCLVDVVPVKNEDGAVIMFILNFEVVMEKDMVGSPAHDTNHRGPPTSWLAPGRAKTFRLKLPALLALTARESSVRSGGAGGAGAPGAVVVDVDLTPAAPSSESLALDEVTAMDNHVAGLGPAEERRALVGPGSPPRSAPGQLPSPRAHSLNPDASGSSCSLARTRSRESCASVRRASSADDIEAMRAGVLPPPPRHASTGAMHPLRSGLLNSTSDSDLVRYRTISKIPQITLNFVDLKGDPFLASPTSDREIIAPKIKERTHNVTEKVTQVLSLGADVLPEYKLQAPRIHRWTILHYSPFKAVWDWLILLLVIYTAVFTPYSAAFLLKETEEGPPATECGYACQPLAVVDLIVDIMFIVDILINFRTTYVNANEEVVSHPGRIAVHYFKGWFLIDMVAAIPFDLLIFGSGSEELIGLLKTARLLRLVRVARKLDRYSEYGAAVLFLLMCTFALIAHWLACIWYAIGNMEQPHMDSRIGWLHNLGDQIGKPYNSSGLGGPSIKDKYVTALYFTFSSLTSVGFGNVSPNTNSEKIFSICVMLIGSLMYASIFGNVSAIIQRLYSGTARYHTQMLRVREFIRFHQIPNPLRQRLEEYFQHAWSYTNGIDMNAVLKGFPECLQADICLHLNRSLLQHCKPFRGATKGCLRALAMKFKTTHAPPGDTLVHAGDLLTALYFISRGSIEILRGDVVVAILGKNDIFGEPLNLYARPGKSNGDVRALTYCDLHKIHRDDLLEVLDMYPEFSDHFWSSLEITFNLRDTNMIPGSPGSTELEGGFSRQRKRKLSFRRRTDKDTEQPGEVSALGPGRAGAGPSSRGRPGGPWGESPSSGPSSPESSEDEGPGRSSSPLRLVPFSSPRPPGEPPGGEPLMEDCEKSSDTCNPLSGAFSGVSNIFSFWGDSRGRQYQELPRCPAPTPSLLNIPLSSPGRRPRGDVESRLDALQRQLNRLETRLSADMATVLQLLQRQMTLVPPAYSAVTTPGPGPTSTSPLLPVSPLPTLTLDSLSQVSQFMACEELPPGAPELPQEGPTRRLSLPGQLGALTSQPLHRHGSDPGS

Row | SMILES | hERG current change (%, negative = inhibition) at 10uM
1 | CC(C)(C)C1CCc2c(sc(NC(=O)c3ccco3)c2C(N)=O)C1 (stereo not shown) | 19.8%
2 | O=C(NCCNC(=O)c1ccc(F)cc1)c1ccc(F)cc1 | 0.397%
3 | Cc1nc2cc(C(=O)NCCN3CCOCC3)ccc2n1-c1ccc(F)cc1F | -3.86%
4 | COc1ccc(C(=O)C2CCCN(Cc3c(C)[nH]c4ccccc34)C2)c(OC)c1 (stereo not shown) | -70.1%
5 | Cn1c(O)c(/C=C2\C=NN=C2c2ccccc2)sc1=S | 0.793%
6 | O=C(CN1C(=O)c2ccc([N+](=O)[O-])cc2C1=O)Nc1cc(S(=O)(=O)N2CCOCC2)ccc1Cl | -60.8%
7 | Nc1nccnc1C(=O)OCC(=O)Nc1ccc2[nH]c(=O)[nH]c2c1 | 17%
8 | COc1ccc(C)cc1S(=O)(=O)N1CCN(C/C=C/c2ccccc2)CC1 | -23.8%
9 | CCCNC(=O)NC(C)C12CC3CC(CC(C3)C1)C2 (stereo not shown) | -12.6%
10 | Cc1cc(C)c(S(=O)(=O)NCC(c2cccnc2)N2CCN(Cc3ccccc3)CC2)c(C)c1 (stereo not shown) | -69.5%
11 | CCOC(=O)c1c(C)[nH]c(C(=O)CN2C(=O)NC3(CCCC3)C2=O)c1C | -1.87%
12 | COc1cc(/C=N/NS(=O)(=O)c2ccc(C)c([N+](=O)[O-])c2)cc([N+](=O)[O-])c1O | 18.1%
13 | CC1CC(C)CN(CCCNC(=O)CN2C(=O)c3cccnc3Oc3ccc(Cl)cc32)C1 (stereo not shown) | -30.7%
14 | CC12CCC(CC1=O)C2(C)C (stereo not shown) | 8.29%
15 | CC(C(=O)OCC(=O)Nc1cccc(S(=O)(=O)N2CCOCC2)c1)N1C(=O)c2ccccc2C1=O (stereo not shown) | -58%
16 | COC(=O)c1ccccc1NC(=S)N(Cc1ccc2c(c1)OCO2)Cc1cc2cc(C)ccc2[nH]c1=O | 0.949%
17 | CC1CCN(C(=O)CCc2nnc(-c3ccccc3)o2)CC1 | -5.83%
18 | CCCCC(CC)CNC(=O)C1C2C=CC(C2)C1C(=O)O (stereo not shown) | -4.63%
19 | O=C(O)CCCSc1nccn1-c1ccccc1 | 22.3%
20 | Cc1nn(C)c(C)c1S(=O)(=O)N(CC(=O)Nc1ccccn1)c1ccc(C(C)C)cc1 | -7.4%
21 | Cc1nn(C)c(C(=O)N/N=C/c2ccccn2)c1[N+](=O)[O-] | 21.3%
22 | Cc1nn(Cc2ccccc2)c(C)c1NC(=O)CCCn1nc([N+](=O)[O-])c(Cl)c1C | -43%

Row | SMILES | hERG current change (%, negative = inhibition) at 10uM
23 | COc1ccc(-c2cc(C(=O)N3CC(C)CC(C)C3)c3ccccc3n2)cc1 (stereo not shown) | 5.7%
24 | CC(C)c1ccc(CNc2ccc3c(c2)ncn3C)cc1 | 9.16%
25 | CCOC(=O)c1cnc2ccc(OCC)cc2c1NCc1ccccc1 | -40.3%
26 | Br.C1=C(c2ccccc2)N2CCN=C2S1 | -7.6%
27 | Cc1ccc(NC(=O)c2cccc(S(=O)(=O)N3CCN(c4ccccc4)CC3)c2)nc1 | -1.19%
28 | O=C1CC2(CCN(C(=O)C3CC(=O)N(c4ccc(F)cc4)C3)CC2)Oc2ccccc21 (stereo not shown) | -78.7%
29 | CCOC(=O)C1(CC2CCCCO2)CCN(Cc2cn[nH]c2-c2cccc(F)c2)CC1 (stereo not shown) | -53.9%
30 | COc1ccc(N2CCN(CCCNC(=O)CCCn3c(=O)[nH]c4ccsc4c3=O)CC2)cc1 | -9.7%
31 | COc1ccccc1C(CNC(=O)c1cccc(S(=O)(=O)Nc2ccc(C)cc2)c1)N1CCCC1 (stereo not shown) | -29.8%
32 | O=C1CCC(C(=O)N2CCN(c3ccccc3)CC2)CN1CC1CCCCC1 (stereo not shown) | -27.5%
33 | Cc1cc(C(=O)OCC(=O)N2CCCC2)c2ccccc2n1 | -9.04%
34 | CCn1c(=O)c(C(=O)CC#N)c(N)n(Cc2ccccc2)c1=O | -4.73%
35 | Cc1cc(O)c(/C=N/Nc2cccc(Cl)c2)c(=O)o1 | 1.55%
36 | CCn1nc(C(=O)OCC(=O)c2cc(C)n(Cc3cccs3)c2C)c2ccccc2c1=O | 7.14%
37 | CCOC(=O)c1sc(NC(=O)CCCn2nc([N+](=O)[O-])c(Cl)c2C)c(C(=O)OCC)c1C | -3.72%
38 | CC(C)N1CCC(N2CCN(Cc3nc4ccccc4s3)CC2CCO)CC1 (stereo not shown) | -33.4%
39 | NNC(=O)CNS(=O)(=O)c1ccc([N+](=O)[O-])cc1 | 17.4%
40 | Cc1ccc(S(=O)(=O)N(CC(O)CN2CCCC2)c2ccccc2)cc1 (stereo not shown) | -62.2%
41 | CCN(CC)S(=O)(=O)c1ccc2c(c1)c(=O)c(C(=O)NCCc1ccccc1)cn2C | -0.204%
42 | CC(C)N1C(=S)SC2CS(=O)(=O)C=C21 (stereo not shown) | -5.07%
43 | Cc1ccc(OCC(O)CN2CCc3ccccc3C2)c(C)c1.Cl (stereo not shown) | -72.3%
